PubChem BioAssay AID1159506 (National Center for Advancing Translational Sciences (NCATS), 2015)
Over roughly 59,000 sequences, the read-out has its median near -0.00055; the lowest 2% begin near -2. Only a selection was taken, and the lowest values are over-represented in it overall.

Test: Identification of proteins required for the processing of the EWS-FLI1 nascent transcript;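 note: robust z of luciferase light less the median z of siRNAs with the same seed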
Conditions: TC32 Ewing sarcoma NR0B1-luc vs CMV-luc (EWS-FLI1 target promoter against control promoter), 48 h; screened at 20 nM (by protocol)
Method in brief: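 TC32 Ewing sarcoma cells carrying NR0B1-promoter or CMV-promoter luciferase reporters were reverse-transfected with single siRNAs at 20 nM, three per gene genome-wide. Luminescence was read after 48 h and normalized to non-targeting controls.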

Sequence	seed-corrected z-score
UUAGUUGAGGGUGAUCCCG against MXRA5	0.422
AAGGAAAUUAGGAUAAUAG against FAM217B	0.732
UUCGUGUUUUGAAUCUUGG against B4GALT2	1.23
GAAUGUUCAUGUGAAAUGC against ZNF365	1.68
UGAGGAUAAAGCGAAGAGC against VARS2	0.0595
UCUGGUGUACAAGUAGUCC against FICD	0.433
AUCUUGGUAACAAACUUGG against TRPV4	-3.43
UUUCGUUUGAGAAAUGCGC against MED23	0.711
UUCGUUGUCUCGAAGGGCU against TRAPPC2L	-2.92
UCCCUGACAACUCCAGGGU against CLDN9	0.379
UAAUUGUCAUUACUAAGUG against SLC17A6	-0.508
UCCAUUAUCCCAAUAGACC against PGM2	-0.182
UGAGGUCCACGAUAUCUAG against PYDC1	0.555
UAUCUUCAGAUCGCUGUAC against ANKFY1	0.715
AGCUUGUACAGUGUUAUCC against PTPN4	-2.22
UCCAUAUCCCAUGACAUGC against SLC17A6	-0.139
UAAUCAAUCAUAGAGAUAG against GSTO1	0.0812
AUCUGCAUAAUGCACAUUC against SLC15A5	-2.92
AAUACUUGAAGGAAUAGGC against SUPT6H	-5.83
UGUAGAGAUGCGGUGGUCC against BIRC5	-2.18
AGAGUUGUUGUCAUCUUCC against CACNA1S	-0.313
UCUUUAUCACGGUCAAAUG against GPALPP1	-0.108

Sequence	seed-corrected z-score
UAAGUUGUGAUGAUAGGUU against ZNF98	-0.0973
UAGGAUACAUUGCUGAUGC against CASC1	-0.353
UCUUCGUUGACCACACCAC against KCNIP1	0.284
UUUGGAGCAAGUAAUCCCU against ATP5SL	0.0327
UUAGUUCCUGGGUAUCUGC against SNAP47	1.17
UCUGUUUUCAGGUCUUCCA against PMM1	0.485
UUCAGGGUAAGGUGGAUGG against UBD	0.588
UACACUUUCAAAAUCUCUC against ZNF845	0.844
UUAGUACAGAUGCAGUUCU against OR56A5	-14.6
AUCUGCUUAAUCUUUACAC against OR51F2	-2.93
AAUAAGACUCCUAAAAUCC against OR2A25	-2.04
UAUUAUUGUCUGGAACAUC against C12orf57	0.301
AAAUGUGAACCUGUGCUUG against MTUS2-AS1	1.42
UAUGUACAGAGACACCAGG against MC5R	-2.92
UUUAUUCCCAAAGGCUCUG against PTGER1	-0.569
AAAUGUUCACCUGUCUUCU against RPS4Y1	-0.188
UGUUAAGUAGAAAAUAACC against CD83	0.552
UUCAUAACUCUGUUGUGCC against FNBP1L	0.0737
UAAUCUAAUCCUUCUAAAG against PCDHGA7	1.3
UAAACAGGCACGAAGCUUC against RPAIN	-0.43
UGUUGUUCAACAAAACCGC against KRT28	0.472
UCUGGGUUGAGGUCUACGA against LGALSL	1.22

Sequence	seed-corrected z-score
UGACGUAUAUCAAUGCUCC against RRAGC	-0.322
UUCUAAUCUAGUGAUUAGC against LDB2	0.172
UUCUGAUUCUGCUUGUUGG against MPRIP	-2.12
UAUAUGAUUAACAAAACGG against XKR3	0.439
AUGCUUAUAAUGACCACCA against SLC51B	-2.22
AGAGGUCUGAGCACAGUUC against HSPA6	-1.34
UUUGUCUCAAGAAUUAUCA against SPTSSA	0.0457
UUAGGUUCAACAUCCACAA against SNRPD1	-2.57
UUCAGAGUAAUGUCGACAU against RPL9	-0.525
UUAUUUAUGUAGUUCAGGA against IZUMO4	-1.87
CUUGUAGCUUCUCUACAUC against LOC441347	-0.389
UCUGGAAUUUGGGUUGAUG against C1orf105	-0.114
UUCCUUAAGGUGUCCCUCC against HSPA12A	0.369
UGUAGAAUGAGUAGGCGGC against NMT2	-0.0232
UGCUAUAUCUAGAUGUUCC against RMDN2	-0.178
ACAUCUGUCAGGGUCAUCG against NOD1	-0.0205
UUCAGUUGAAUUCCAAAGG against ARHGAP28	0.997
AAAGUACUCCGUAUUUCCC against SLC35D2	-1.42
UUUCAUUGAAGCGGAAGCG against CRYGD	0.834
UUCGAUACCAGCCGGUAGC against F8A2	-12.9
UGAUUAUUAGGUACUACCC against RCN2	-2.4
UCAGCUUCUACUCCGGUCU against DAPP1	-1.25
